Our source for the Potency and outcome values is PubChem BioAssay (NCATS).

What all share (assay): qHTS profiling for inhibitors of Plasmodium falciparum proliferation (AID 504749); note: nearly all actives have a fitted effect of over 60% in size
Holding throughout (conditions): P. falciparum in erythrocytes, SYBR Green DNA, 72 h; series mostly up to 28.7 µM
In general terms: qHTS replaces the single test concentration by a dilution series.

One test has as its system CP335. The gist of the method: (§1)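 In a 72 h erythrocytic culture (37 C, humidified, 5% CO2) at 2.5% hematocrit and 0.3% starting parasitemia, compounds were tested; SYBR Green I in detergent lysis buffer stained parasite DNA overnight.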
The next test concerns DFO2036. Put shortly: as §1
A further test relates to DIV14. The gist of the method: as §1
The next test concerns DIV17. The gist of the method: as §1
Another test concerns Dd2. Put shortly:
as §1

A further test concerns ECU. The gist of the method:
as §1

Another test has as its system FAB9. Put shortly:
as §1

Another test relates to GB4. Put shortly:
as §1

In the next test the test system is HB3. Put shortly:
as §1

The test system of a further test is DIV30. Put shortly: as §1

Each structure is given as a SMILES string. Results filed as inconclusive are left out. Active and inactive are the calls of the source. Calls come from the whole dose curve; as a rule, active = well fitted inhibition curve with a large enough effect; inconclusive = small, poorly fitted or top-dose-only effect; inactive = flat fitted curve, though single readings scatter.
Potency is the fitted concentration of half-maximal effect.

Consider `N[C@@H](Cc1ccc(O)cc1)C(=O)O`, for which the Potency entry in the test with CP335, in the test with DFO2036, in the test with DIV14, in the test on DIV17, in the test on Dd2 and in the test with ECU was “inactive” throughout. For the same compound, the Potency entry in the test with FAB9, in the test on GB4 and with HB3 was “inactive” in each case.
On to `CC(C)=CCC/C(C)=C/CO`, for which the Potency entry in the test on CP335, in the test with DFO2036, in the test on DIV14, with DIV17, with Dd2 and in the test on ECU was “inactive” throughout. For the same compound, the Potency result in the test on FAB9, in the test on GB4 and with HB3 was “inactive” each time. Also, the outcome with DIV30 was inactive.
For the compound `CC(N)CCCC(C)(C)O` (centres undefined), the Potency result with CP335, with DFO2036, with DIV14, in the test with DIV17, with Dd2 and in the test on ECU was “inactive” in each case. The Potency entry in the test on FAB9, in the test with GB4 and in the test with HB3 was “inactive” in each case. Besides, in the test with DIV30, the compound was called inactive.
Turning to `CC(C)C[C@@H](N)C(=O)O`, the Potency entry in the test with CP335, in the test with DFO2036, in the test with DIV14, in the test with DIV17, in the test with Dd2 and with ECU was “inactive” each time. For the same compound, the Potency result in the test with FAB9, in the test with GB4 and with HB3 was “inactive” in each case. The compound was classed as inactive in the test on DIV30.
In the case of `CCOc1ccc(C(=O)OCCN(CC)CC)cc1`, the Potency result with CP335, in the test with DFO2036, with DIV14, in the test on DIV17, in the test on Dd2 and in the test on ECU was “inactive” throughout. In addition, the Potency entry with FAB9, in the test with GB4 and with HB3 was “inactive” in each case. Besides, the result with DIV30 was inactive.
Consider `Nc1ccc(C(=O)Oc2ccccc2)c(O)c1`, for which the Potency entry in the test on CP335, with DFO2036, with DIV17, in the test on Dd2, in the test with ECU and with FAB9 was “inactive” in each case. The Potency entry in the test with GB4 and with HB3 was “inactive” each time. Also, the call with DIV30 was inactive.
Regarding `NNc1nnc(NN)c2ccccc12`, the Potency entry in the test with CP335, in the test on DFO2036, with DIV14, in the test on DIV17, with Dd2 and in the test with ECU was “inactive” throughout. Besides, the Potency entry in the test with FAB9, in the test with GB4 and in the test with HB3 was “inactive” each time. Also, the compound was called inactive in the test with DIV30.
Turning to `CC(=O)N[C@@H](Cc1ccc(O)cc1)C(=O)O`, the Potency result in the test on CP335, in the test on DFO2036, in the test with DIV14, in the test with DIV17, in the test with Dd2 and with ECU was “inactive” in each case. The Potency result with FAB9, with GB4 and in the test with HB3 was “inactive” throughout.
For the compound `COc1ccccc1Oc1c(NS(=O)(=O)c2ccc(C(C)(C)C)cc2)nc(-c2ncccn2)nc1OCCO`, the Potency entry in the test on CP335, in the test on DFO2036, in the test on DIV14, in the test on DIV17, in the test with Dd2 and in the test with ECU was “inactive” in each case. The Potency result in the test with FAB9, in the test on GB4 and with HB3 was “inactive” each time. Moreover, the result in the test with DIV30 was inactive.
Regarding `FC(F)(F)C(Cl)Br` (centres undefined), the Potency entry in the test on CP335, in the test with DFO2036, with DIV14, with Dd2, with ECU and in the test with FAB9 was “inactive” in each case. Further, the Potency result in the test with GB4 and in the test on HB3 was “inactive” each time. The compound was called inactive with DIV30.
For the compound `CCN(CC)C(=O)c1cccc(C)c1`, the Potency result with CP335, in the test with DFO2036, in the test with DIV14, in the test with DIV17, with Dd2 and with ECU was “inactive” throughout. In addition, the Potency result in the test on FAB9, with GB4 and in the test on HB3 was “inactive” in each case. Further, the compound was called inactive with DIV30.
Turning to `O=S1(=O)OC(c2ccc(O)cc2)(c2ccc(O)cc2)c2ccccc21`, the Potency result in the test on CP335, in the test on DFO2036, in the test with DIV14, in the test with DIV17, in the test on Dd2 and with ECU was “inactive” in each case. For the same compound, the Potency entry in the test on FAB9, in the test on GB4 and in the test on HB3 was “inactive” in each case. In the test on DIV30, the compound was classed as inactive.
As for `O=C1CC[C@@H](C(=O)O)N1`, the Potency result in the test with CP335, in the test on DFO2036, in the test with DIV14, in the test on Dd2, with ECU and with FAB9 was “inactive” each time. The Potency result with HB3 is “inactive”. In addition, the compound was called inactive in the test with DIV30.
As for `O=C(O)CCCCC1CCSS1` (centres undefined), the Potency result in the test with CP335, in the test with DFO2036, in the test on DIV17, in the test with Dd2, in the test with ECU and with FAB9 was “inactive” throughout. The Potency result in the test on GB4 and with HB3 was “inactive” each time. In addition, the compound was called inactive in the test with DIV30.
With `CCCCCCCCCCOc1cc2c(=O)c(C(=O)OCC)c[nH]c2cc1OCC`, the Potency was 1.3 nM (active) with CP335; 1.4 nM (active) in the test on DFO2036; 0.0054 µM (active) in the test with DIV14; 0.0067 µM (active) in the test with DIV17; 0.0028 µM (active) in the test with Dd2; 2.8 nM (active) in the test with ECU. Besides, the Potency in the test with FAB9 was 5 nM (active); in the test with GB4 it was 0.0021 µM (active); in the test on HB3, 2 nM (active).
Regarding `NC(N)=NS(=O)(=O)c1ccc(N)cc1`, the Potency result in the test on CP335, in the test on DFO2036, in the test on DIV14, in the test with DIV17, with Dd2 and in the test with ECU was “inactive” throughout. For the same compound, the Potency result with FAB9, in the test with GB4 and with HB3 was “inactive” in each case. For the same compound, the call in the test on DIV30 was inactive.
For `O=C(O)c1cc(=O)c2ccccc2o1`, the Potency entry in the test with CP335, with DFO2036, in the test on DIV14, in the test on Dd2, in the test on ECU and in the test on FAB9 was “inactive” in each case. The Potency entry in the test on HB3 was “inactive”. In addition, in the test with DIV30, the result was inactive.
Consider `CCN(CC)CCOC(=O)C(c1ccccc1)c1ccccc1`, for which the Potency entry in the test on CP335, with DFO2036, in the test on DIV14, in the test on DIV17, in the test with ECU and in the test on FAB9 was “inactive” in each case. For the same compound, the Potency result in the test with HB3 was “inactive”. The compound was classed as inactive in the test with DIV30.
Regarding `OC[C@@H](O)[C@@H](O)[C@H](O)[C@H](O)CO`, the Potency entry in the test with DFO2036, in the test on DIV14, with DIV17, in the test with Dd2, with ECU and with FAB9 was “inactive” throughout. Besides, the Potency entry in the test on GB4 and in the test with HB3 was “inactive” throughout. In addition, in the test on DIV30, the compound was called inactive.
For `CCN1CC(CCN2CCOCC2)C(c2ccccc2)(c2ccccc2)C1=O` (centres undefined), the Potency entry in the test with DFO2036, in the test with DIV17, in the test on FAB9 and in the test with HB3 was “inactive” throughout. The result in the test on DIV30 was inactive. Also, the Potency in the test with Dd2 was 12.6 µM (active).
For `Cc1cc(OI)c(C(C)C)cc1-c1cc(C(C)C)c(OI)cc1C`, the Potency result in the test on DFO2036 and in the test on FAB9 was “inactive” in each case. Moreover, the Potency with DIV14 was 10.7 µM (active); in the test with DIV17, 13.5 µM (active); with Dd2, 10 µM (active); with GB4, 13.5 µM (active).
Regarding `C[C@H]1COc2c(C3(N)CC3)c(F)cc3c(=O)c(C(=O)O)cn1c23`, the Potency entry in the test with DFO2036, in the test on DIV17, in the test with Dd2, in the test on ECU, in the test on FAB9 and in the test with HB3 was “inactive” throughout. For the same compound, the result with DIV30 was inactive.
Regarding `CN1CCCN=C1COC(=O)C(O)(c1ccccc1)C1CCCCC1` (centres undefined), the Potency result in the test on CP335, in the test with DFO2036, in the test with DIV17, with Dd2, in the test on ECU and in the test with FAB9 was “inactive” in each case. For the same compound, in the test with HB3, the Potency result is “inactive”. Also, the outcome in the test on DIV30 was inactive.
